PLK1 PBD inh = inhibitors of human PLK1 polo-box domain binding | Potency, µM, without a hit: max response, negative = inhibition, usual class: inhibitors | 360,000 compounds, 2.8% hits | Plk1 PBD binding of FITC phosphopeptide, fluorescence polarization; also: potency is read from the fitted curve at half-maximal effect; series mostly up to about 57 µM; % is scaled to controls: 0 for no effect and ±100 for the full control effect; nearly all actives have a fitted effect of over 65% in size
Target sequence (P53350 whole entry, looked up, the tested form may be a part): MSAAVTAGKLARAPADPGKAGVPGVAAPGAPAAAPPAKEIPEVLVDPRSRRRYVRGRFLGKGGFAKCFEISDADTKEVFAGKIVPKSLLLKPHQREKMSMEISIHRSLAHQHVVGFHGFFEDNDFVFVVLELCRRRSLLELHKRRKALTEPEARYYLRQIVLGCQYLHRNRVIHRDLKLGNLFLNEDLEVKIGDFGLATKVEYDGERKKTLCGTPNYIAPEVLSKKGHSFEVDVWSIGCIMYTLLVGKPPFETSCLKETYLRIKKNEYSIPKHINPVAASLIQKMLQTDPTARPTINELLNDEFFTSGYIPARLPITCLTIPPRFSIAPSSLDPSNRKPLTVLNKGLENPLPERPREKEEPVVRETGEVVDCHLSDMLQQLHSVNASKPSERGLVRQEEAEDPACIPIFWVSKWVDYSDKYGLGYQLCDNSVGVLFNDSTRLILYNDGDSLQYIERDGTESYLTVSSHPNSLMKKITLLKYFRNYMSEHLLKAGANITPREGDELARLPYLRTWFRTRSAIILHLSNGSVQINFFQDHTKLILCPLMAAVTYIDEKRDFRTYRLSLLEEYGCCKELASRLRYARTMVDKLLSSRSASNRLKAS
FEN1 inh = blocks human flap endonuclease 1; Potency, µM (top dose mostly 114 µM), for the others: top-dose activity change, negative = inhibition, most hits filed as inhibitors; 390,000 compounds, 0.35% hits; P39748; Recombinant FEN1 flap cleavage, fluorescence, 15 min; AID 588795; also: potency is read from the fitted curve at half-maximal effect; % is scaled to controls: 0 for no effect and ±100 for the full control effect; nearly all actives have a fitted effect of over 65% in size
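Reaction started by adding substrate (50 nM final) to 10 nM enzyme after 15 min room-temperature compound preincubation. Reads at 0 and 15 min, with data normalized and fitted to a four-parameter Hill equation.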
TCR activator = T cell receptor activation | 330,000 tested, under 10 active | Potency, µM (highest dose often 9.22 µM), for the others: top-dose activation of IL-2 secretion, hits mostly activators | primary human leukocytes, anti-CD3, IL-2 HTRF, 48 h; also: % of control where 0% means no effect
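Activity was scored as IL-2 release from primary human leukocytes given only a TCR signal (a-CD3 beads) plus compound for 48 hr. Detection used a two-antibody HTRF format read at 665nm.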
VDR inhibitor = blocks the human vitamin D receptor; Potency, µM, for the others: max response, negative = inhibition, usual class: inhibitors; VDR-SRC2-3 peptide fluorescence polarization, 2 h; 400,000 compounds, 0.93% hits; AID 504847; P11473; also: potency is read from the fitted curve at half-maximal effect; % is scaled to controls: 0 for no effect and ±100 for the full control effect
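Compounds are added to VDR with labelled SRC2-3 coactivator peptide and held 2 h at room temperature. Inhibition of the VDR–peptide interaction is then read as a change in fluorescence polarization.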
WRN helicase inh = WRN helicase (human) inhibition; Q14191; WRN helicase unwinding, fluorescent forked duplex, kinetic; Potency, µM (titrated, usually from 114 µM), without a hit: top-dose activity change, negative = inhibition, actives largely listed as inhibitors; 360,000 compounds, 0.46% hits; also: potency is read from the fitted curve at half-maximal effect; % is scaled to controls: 0 for no effect and ±100 for the full control effect; nearly all actives have a fitted effect of over 55% in size
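WRN at 20 nM final preincubated with compound 15 min at room temperature; reaction started with 100 nM fluorophore/quencher forked duplex oligonucleotide and 2 mM ATP final. Unwinding followed kinetically by red fluorescence (ex 525, em 598 nm).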
PI5P4Ka inh = PI5P4K alpha (human) kinase inhibition; P48426; PI5P4Kalpha enzyme, ADP-Glo luminescence, 60 min; stronger effect = lower value; 330,000 compounds, 1.2% hits; max response, %; active = max response of -50% or lower; inconclusive = between -30% and -50%; inactive = -30% or higher; also: value at the top dose of about 77 µM; % is scaled to controls: 0 for no effect and ±100 for the full control effect
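Human PI5P4Kalpha with substrate in 0.038 M HEPES pH 7.4, 0.28 mM EGTA, 0.1% CHAPS, 5% DMSO; reaction started with 5 microM ATP (final), 60 min at room temperature. ADP formed read by ADP-Glo luminescence.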
* = called active by the depositor; ! = repeats disagree; [ ] = remark or other dose. Most compounds without a hit are left out; they make up all but 3.7% or so of the library. Unless noted, calls follow the shape of the dose curve; as a rule, active = well fitted curve in the direction sought with a large enough effect; inconclusive = small, poorly fitted or top-dose-only effect, or another doubt; inactive = no such curve, though single readings can be large; an effect the other way counts as inactive or inconclusive.

How did O=c1cc2oc3cc(O)c(O)cc3c(-c3ccccc3O)c-2cc1O do in these assays?
PLK1 PBD inh: 23.8µM*; FEN1 inh: 22.4µM*; TCR activator: 1.5%; VDR inhibitor: inconclusive; WRN helicase inh: inactive; PI5P4Ka inh: -87.9*

How did O=C(Nc1nc(-c2ccccn2)cs1)c1ccccc1-n1cnnn1 do in these assays?
PLK1 PBD inh: 3.77µM*; FEN1 inh: inconclusive; TCR activator: 9.5%; VDR inhibitor: inconclusive; WRN helicase inh: 0.5%; PI5P4Ka inh: inconclusive

What do the screens show for `Cc1ccc(S(=O)(=O)NCC(=O)NCC(=O)OCC(=O)N2CC(=O)Nc3ccccc32)cc1C`?
PLK1 PBD inh: 16.8µM*; FEN1 inh: 7.9%; TCR activator: 4.9%; VDR inhibitor: -12.2%; WRN helicase inh: 0.7%; PI5P4Ka inh: -21.2

How did O=S(=O)(Nc1cccc2cccnc12)c1cccs1 do in these assays?
FEN1 inh: -13.6%; VDR inhibitor: 2.9%

How did COc1ccc(-c2nc(-c3ccccc3)oc2Nc2ccccc2C)cc1 do in these assays?
VDR inhibitor: -0.6%

What do the screens show for `Cc1ccc(C2C=C(c3ccccc3)Nc3ncnn32)cc1` (configuration not stated)?
PLK1 PBD inh: 29.9µM*; FEN1 inh: -19.5%; TCR activator: 1.3%; VDR inhibitor: inconclusive; WRN helicase inh: -0.7%; PI5P4Ka inh: -15.8

What do the screens show for `CCOC(=O)c1ccc(NC(=O)CC2C(=O)N(c3cccc(OC)c3)C(=O)N2Cc2ccc(OC)cc2)cc1` (configuration not stated)?
FEN1 inh: 9.3%; VDR inhibitor: -2.6%

What do the screens show for `CNc1ccc(S(=O)(=O)NCC(=O)NCCCc2ccccc2)cc1[N+](=O)[O-]`?
PLK1 PBD inh: 5.97µM*; FEN1 inh: -2.3%; TCR activator: -0.9%; VDR inhibitor: inconclusive; WRN helicase inh: 9.5%; PI5P4Ka inh: 4.4

Results for Cn1c(=O)[nH]c(=O)c2c1nc(N1CCCC1)n2CC(O)COc1ccccc1 (configuration not stated) ?
PLK1 PBD inh: -11.5%; FEN1 inh: 15.5%; TCR activator: -4.1%; VDR inhibitor: -7.2%; WRN helicase inh: -2.9%; PI5P4Ka inh: -3.4

Results for O=C(O)C(Cc1ccccc1)N1C(=O)/C(=C/c2cccs2)SC1=S (configuration not stated) ?
PLK1 PBD inh: inconclusive; FEN1 inh: -6.2%; TCR activator: 4.1%; VDR inhibitor: 79.4µM*; WRN helicase inh: -16.6%; PI5P4Ka inh: 1.7

How did O=C(c1ccc2c(c1)OCO2)c1cn(Cc2ccc(F)cc2)c2ccccc2c1=O do in these assays?
FEN1 inh: -20.3%; VDR inhibitor: 0.8%

How did Cc1cc(OC(C)C(=O)NCc2ccncc2)c2c(C)cc(=O)oc2c1 (configuration not stated) do in these assays?
PLK1 PBD inh: inconclusive; FEN1 inh: -1.9%; TCR activator: -1.2%; VDR inhibitor: -2.0%; WRN helicase inh: 3.7%; PI5P4Ka inh: 8.0

How did CC(=O)N1c2c(cc(Br)cc2S(=O)(=O)N2CCN(C(=O)c3ccco3)CC2)CC1C (configuration not stated) do in these assays?
PLK1 PBD inh: 4.74µM*; FEN1 inh: 5.1%; TCR activator: 4.8%; VDR inhibitor: inconclusive; WRN helicase inh: 4.3%; PI5P4Ka inh: inconclusive

How did O=c1[nH]cnc2scc(-c3ccc(F)cc3)c12 do in these assays?
PLK1 PBD inh: -0.9%; FEN1 inh: -0.3%; TCR activator: -6.7%; VDR inhibitor: -9.8%; WRN helicase inh: -8.5%; PI5P4Ka inh: -7.1

What do the screens show for `COc1cccc(CNC(=O)c2c(C)oc3nc(C)nc(N4CCOCC4)c23)c1`?
FEN1 inh: 17.6%; VDR inhibitor: 14.1%

Results for Nc1nc(=S)c2ncn(C3OC(CO)C(O)C3O)c2[nH]1 (configuration not stated) ?
PLK1 PBD inh: 10.6µM*; FEN1 inh: 89.1µM*; TCR activator: 2.6%; VDR inhibitor: 70.8µM*; WRN helicase inh: 28.2µM*; PI5P4Ka inh: -80.7*
